Screening data deposited in PubChem BioAssay by National Center for Advancing Translational Sciences (NCATS).
In the library only some 1.2% were active in any assay of this set; here they are far more common.
Six1-Eya2 blk: blocks human Six1 binding to Eya2; Q15475+O00167; AlphaScreen GST-Six1/His-Eya2 binding, biochemical; hits give low values; activity change, % (concentration not given with the values); 360,000 tested, 0.56% active; in the data active = activity change below about -65%; inconclusive = mostly about -30% to -63%
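GST-Six1 + His-Eya2 (5X stock: 250/500 nM); Tris pH 8.0, 300 mM NaCl, 0.05% BSA, 0.02% Tween 20; GSH donor/Ni acceptor beads; 1 h 37 °C dark; AlphaScreen readout.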
USP2a inh: inhibitors of human ubiquitin-specific protease USP2a | 330,000 tested, 0.01% active | AID 463254 | USP2 core, Ub-CHOP2 coupled fluorogenic reporter, 485/531 | O75604 | Potency, µM (highest dose often 38.3 µM), for inactives: top-dose activity change, negative = inhibition, actives largely listed as inhibitors;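 note: potency is the fitted concentration of half-maximal effect; plate controls were DMSO wells for no effect and full inhibition by NEM control for full effect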
Target sequence (O75604 whole entry, looked up): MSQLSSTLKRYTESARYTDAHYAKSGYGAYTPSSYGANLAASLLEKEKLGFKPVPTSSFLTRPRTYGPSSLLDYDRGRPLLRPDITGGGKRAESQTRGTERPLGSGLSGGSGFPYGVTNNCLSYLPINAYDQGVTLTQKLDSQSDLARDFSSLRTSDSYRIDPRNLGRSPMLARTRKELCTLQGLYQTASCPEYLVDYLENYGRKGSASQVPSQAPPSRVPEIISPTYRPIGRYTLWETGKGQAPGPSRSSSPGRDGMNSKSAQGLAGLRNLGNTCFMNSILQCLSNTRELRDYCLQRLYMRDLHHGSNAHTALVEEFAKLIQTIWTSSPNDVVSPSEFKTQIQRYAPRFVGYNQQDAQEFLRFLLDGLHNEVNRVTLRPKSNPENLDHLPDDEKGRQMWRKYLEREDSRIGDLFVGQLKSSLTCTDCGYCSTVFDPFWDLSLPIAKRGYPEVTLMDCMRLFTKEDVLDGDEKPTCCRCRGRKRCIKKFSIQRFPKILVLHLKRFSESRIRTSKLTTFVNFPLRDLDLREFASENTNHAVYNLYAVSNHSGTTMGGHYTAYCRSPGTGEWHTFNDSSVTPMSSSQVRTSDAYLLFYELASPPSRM
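Deubiquitinase activity read as fluorescence (485/531 nm) after Ub-CHOP2 cleavage activates the enterokinase reporter on its substrate; USP2 core 10nM, Ub-CHOP2 and substrate 25nM each, 30min compound preincubation then 60min RT; data normalized to NEM, curves fitted.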
uPA surface inh: inhibitors of cell surface uPA generation; cell surface uPA generation assay, qHTS; Potency, µM (titrated, usually from 38.3 µM), for inactives: at the top dose activity change, negative = inhibition, actives largely listed as inhibitors; 330,000 tested, 0.31% active; active = well fitted inhibition curve with a large enough effect; inconclusive = small, poorly fitted or top-dose-only effect; inactive = no such curve, though single readings can be large or run the other way; tested in mouse RAW 264.7 cells; note: potency is the fitted concentration of half-maximal effect; nearly all actives have a fitted effect of over 55% in size
Eya2 phos inh: Eya2 (human) phosphatase inhibition; recombinant Eya2, OMFP fluorescence dephosphorylation (OMFP is methylfluorescein phosphate); Potency, µM (titrated, usually from 76.9 µM), inactives show at the highest dose activity, negative = inhibition, most hits filed as inhibitors; 330,000 tested, 0.006% active; AID 488837; note: potency is the fitted concentration of half-maximal effect
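Eya2 protein (added as 0.2 uM solution) was preincubated with compound for 10 min at ambient temperature in 50 mM HEPES pH 7.5, 50 mM NaCl, 5 uM MgCl2, 0.05% BSA, 1 mM DTT. OMFP (added at 50 uM) then reacted 10 min; fluorescence read at 485/525 nm.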
CtBP-E1A blk: CtBP/E1A binding inhibition. AlphaScreen GST-E1A/His-CtBP binding, 1536-well; hits give low values. activity change, % (test concentration not listed). 340,000 tested, 0.49% active. AID 651724; in the data active = activity change below about -65%; inconclusive = mostly about -30% to -63%
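GST-E1A and His-tagged CtBP (125 nM each as 5X stock) were preincubated with pin-transferred compound for 2 h at 37 °C in the dark, then glutathione donor and nickel acceptor beads were added for 1 h before AlphaScreen reading.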
L3MBTL1 inh: blocks human L3MBTL1 | AlphaScreen L3MBTL1–H3K9me1 peptide binding | 230,000 tested, 0.66% active | AID 485360 | Potency, µM (top dose mostly 57.1 µM), for the others: top-dose activity, negative = inhibition, actives largely listed as inhibitors | Q9Y468; note: potency is the fitted concentration of half-maximal effect; nearly all actives have a fitted effect of over 60% in size
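AlphaScreen assay: L3MBTL1 (50 nM final) was preincubated 30 min at room temperature with biotinylated H3(1-15)K9me1 peptide (75 nM final), then 30 min with library compounds; streptavidin donor and nickel chelate acceptor beads (10 ug/mL final) added, 30 min dark.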
An asterisk follows results filed as active; u = inconclusive; x = not tested or not shown; [ ] = dose if it differs, or a comment. Unless noted, calls come from the whole dose curve; as a rule, active = well fitted curve in the direction sought with a large enough effect; inconclusive = small, poorly fitted or top-dose-only effect, or another doubt; inactive = no such curve, though single readings can be large; an effect the other way counts as inactive or inconclusive. Unless noted, % is set by controls: 0 for no effect and ±100 for the full control effect.

SMILES | Six1-Eya2 blk | USP2a inh | uPA surface inh | Eya2 phos inh | CtBP-E1A blk | L3MBTL1 inh
Oc1ccc(/C=N/NC(=S)Nc2cccnc2)c(O)c1 | -89.9* | 3.9% | -19.2% | -3.1% | -81.6* | 8.91µM*
Nc1ccc(N=Nc2ccccc2)c2cccnc12 | -65.2* | -9.1% | u | -13.0% | -72.7* | x
Cc1cccc(-n2ncc3c(NC4CCCCC4)ncnc32)c1 | -2.4 | -1.4% | 11.2µM* | -7.1% | -2.1 | -3.8%
C/C(=N\NC(=O)c1nnn(-c2nonc2N)c1CN(C)c1ccccc1)c1ccccn1 | -91.0* | -5.0% | u | -4.5% | x | x
C(=C\c1ccc2ccccc2n1)/c1ccccc1 | 3.0 | -7.5% | 5.62µM* | -13.5% | x | x
COc1ccc(/C=N/NC(=O)CNC(=O)COc2ccccc2)cc1 | 3.0 | -0.1% | 1.9% | -7.9% | 2.5 | -2.9%
Cc1ccc(CCNC(=O)CCS(=O)(=O)c2cc3c(cc2C)NC(=O)CO3)cc1 | 9.4 | 2.0% | 1.1% | 3.2% | 5.5 | 3.1%
O=C(c1ccc(N2CCN(C(=O)c3ccc(F)cc3F)CC2)cc1)c1cccc(F)c1 | 11.3 | 1.3% | -23.9% | -9.7% | 9.4 | x
CCc1cccc(CC)c1N1C(=O)CSCC1=O | -3.1 | x | x | x | 0.0 | x
Cc1cccc(NC(=O)CSCC(=O)Nc2cccc3ncccc23)c1 | 6.4 | -2.4% | -10.6% | -16.2% | -11.3 | 7.8%
CC12CCC(C(=O)N/N=C/c3ccc(O)cc3O)(OC1=O)C2(C)C (centres undefined) | -67.5* | 0.2% | -13.8% | 1.6% | -88.5* | -21.3%
O=C1c2ccccc2C(=O)c2c1cccc2N1CCCC1 | -86.9* | -2.4% | -2.2% | -2.2% | -89.2* | 8.91µM*
COCCN(CC(=O)Nc1cccc(C)c1C)C(=O)c1ccc(S(=O)(=O)N2CCOCC2)cc1 | 1.5 | 0.6% | u | 4.4% | -1.9 | 2.3%
COCCn1c(Cc2ccccc2)nnc1SC(C)C(=O)NC1CC1 (centres undefined) | 4.0 | 0.9% | -8.1% | -10.2% | -1.4 | -6.2%
C/C(=N\NC(=O)c1nnn(-c2nonc2N)c1CSc1ccc(C)cc1)c1ccco1 | 1.5 | 1.0% | 2.0% | -5.8% | 3.0 | x
Cc1cc(S(=O)(=O)NCCCN2CCOCC2)ccc1Br | 4.1 | 0.5% | 6.6% | 2.4% | 8.6 | 4.0%
CCn1c2ccc(C)cc2c2n[nH]c(=S)nc21 | -74.9* | -0.3% | -6.7% | 8.7% | -87.9* | -0.5%
O=C(OCc1cn([C@H]2CN(Cc3cccs3)[C@@H](c3ccc(Cl)cc3)C[C@@H]2O)nn1)c1ccccc1 | -3.2 | x | x | x | 4.5 | x
O=C(NCCC1=CCCCC1)c1cccc(S(=O)(=O)N2CCCCC2)c1 | -7.1 | 1.1% | -2.0% | 18.9% | 6.0 | -1.4%
Cc1nc2ccccc2nc1OCc1cccc([N+](=O)[O-])c1 | 2.6 | 0.5% | -2.9% | 7.3% | -16.8 | 2.8%
COc1cc(C(=O)NC2CC(C)(C)CC(C)(C)C2)ccc1OC1CCN(C(C)=O)CC1 | -2.9 | -1.4% | 7.0% | -0.4% | -1.8 | 0.5%
O=C(N/N=C/c1ccc(O)cc1O)C(=O)N/N=C/c1ccc(O)cc1O | -68.4* | -0.4% | -8.9% | 6.3% | -92.5* | 0.708µM*
Cc1ccc(C(=O)CCS(=O)(=O)c2ccc(F)cc2)cc1 | -1.1 | -1.6% | 11.2µM* | -6.7% | 6.5 | x
Cc1ccc2nc(-c3ccccc3)cn2c1 | 0.5 | 1.0% | -13.8% | 24.3% | -2.1 | -4.4%
O=C(CSc1nnc(COc2ccc(Cl)cc2)o1)Nc1nccs1 | -86.9* | x | x | x | u | x
SMILES | Six1-Eya2 blk | USP2a inh | uPA surface inh | Eya2 phos inh | CtBP-E1A blk | L3MBTL1 inh
COc1ccc(C(=O)Nc2ccnn2C2CCN(CCC(C)c3ccc(C)o3)CC2)cc1 (centres undefined) | -14.8 | 1.0% | -1.5% | -6.8% | -3.0 | x
COc1cccc(-c2cnc3c(NC=O)cc(-c4ccc(O)c(OC)c4)cn23)c1 | u | x | x | x | -71.2* | x
CSc1ncccc1C(=O)OCC(=O)c1cc(C)n(C)c1C | 0.3 | -0.4% | 4.8% | -11.3% | -5.0 | -12.9%
CCOc1ccc(CN(C)Cc2cc(=O)oc3c(C)c(C)ccc23)cc1OC | -7.8 | x | 3.7% | x | -6.6 | x
O=C(CSc1nnnn1-c1ccc(F)cc1)c1ccc(O)c(O)c1 | 14.0 | 5.62µM* | -9.7% | 1.8% | -0.5 | x
NC(c1csc(Nc2cc(NCc3ccco3)ncn2)n1)c1ccccc1Cl (centres undefined) | u | x | x | x | -80.2* | x
OCCN(Cc1cccnc1)Cc1ccccn1 | -88.7* | x | -10.8% | x | 3.3 | x
Cc1ccc(S(=O)(=O)Nc2cccc(C(=O)NCc3cccnc3)c2)cc1F | -2.1 | -1.7% | 3.16µM* | -9.6% | -0.7 | 12.2%
CNc1nc(-c2ccc3c(c2)CCN3C(=O)c2ccc(F)cc2)cs1 | -8.5 | -1.1% | 8.0% | 5.0% | x | 9.4%
Oc1ccc2ccccc2c1CNc1ccccc1 | 4.0 | x | 0.6% | x | -2.0 | x
O=C1c2cccc(O)c2C(=O)c2c(O)cccc21 | x | 2.7% | x | 2.5% | x | -28.5%
COc1cc(OC)cc(C(=O)NC(C(=O)NNC(=O)CN(C)S(=O)(=O)c2ccc(C)cc2)C(C)C)c1 (centres undefined) | 1.9 | x | 12.5% | x | x | x
COc1ccc(NC(=O)c2cccnc2)c([N+](=O)[O-])c1 | 1.5 | -13.5% | -15.2% | 3.6% | -14.4 | 13.1%
O=C1N/C(=C/c2ccc(N3CCOCC3)o2)C(=O)N1c1cccc(Cl)c1 | -1.3 | -0.7% | 3.98µM* | -4.0% | -11.3 | 1.8%[11.4 µM]
CCN(CC(=O)Nc1c(F)cccc1F)C(=O)c1cc([N+](=O)[O-])ccc1N1CCCCC1 | -2.3 | -1.1% | u | -2.2% | 4.2 | 5.4%
CCCC1(C)C(C#N)(C#N)C1(C#N)C#N | x | x | x | -7.1% | x | x
Cn1c(SCc2ccccc2)nc(N)c(N=O)c1=O | 2.8 | x | 3.55µM* | x | x | x
Oc1c(Cl)cc(Cl)cc1CNc1ccc(Br)cn1 | -70.1* | -1.5% | -0.1% | 1.5% | -75.1* | x
Cc1nn(-c2ccccc2)c(N2CCCC2)c1/C=N/NC(=O)c1ccccc1O | u | -0.5% | -3.5% | -0.1% | u | 6.1%
C=CCn1c(CNc2ccccc2)nnc1SCC(=O)N/N=C/c1ccc(O)cc1O | -87.8* | 1.6% | 0.3% | 14.9% | -80.7* | -9.3%
CC(C)C(C(=O)O)N1C(=O)/C(=C/C=C/c2ccco2)SC1=S (centres undefined) | -68.7* | u | 0.3% | 0.6% | 5.6 | 1.78µM*
